The target of experiment [1] is Alpha-galactosidase A (Homo sapiens) (UniProt P06280). Put plainly: Counterscreen for Glucocerebrosidase Inhibitors: qHTS Assay for Human alpha-Galactosidase at pH 4.5 (AID 992). Further: 0% is about no effect. An outline of the steps:
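Quantitative HTS: compounds tested from 0.7 nM up to 77 uM against 2 nM enzyme with 80 uM 4-MU alpha-D-galactopyranoside. The 20 min room-temperature reaction is stopped with 1M NaOH/1M glycine, pH 10.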

Experiment [2] deals with alpha-glucosidase (Oryza sativa, rice) (UniProt Q653V4). In words: Counterscreen for Glucocerebrosidase Inhibitors: qHTS Assay for Rice alpha-Glucosidase at pH 5.0 (AID 997).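 Further: 0% = full activity with enzyme and -100% = basal without enzyme.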 In a few lines: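 Rice alpha-glucosidase (4 nM final) with 400 uM 4-methylumbelliferyl-alpha-D-glucopyranoside in citrate buffer pH 5.0, 20 min at room temperature, stopped at pH 10; fluorescence 365/440 nm, compounds 0.7 nM–77 uM, AC50 from Hill fits.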
On the technique in general: The purpose of a counterscreen is to sort out artefacts and off-target activity.

A short description of experiment [3]: Validation of Assay for Modulators of Lamin A Splicing (AID 1459; active means well fitted curve in the direction sought with a large enough effect in the signal ratio; the % refers to the signal ratio;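 further: cells exposed to compound for two days before reading; 0% is about no effect; ratio rise marks activators and ratio drop marks inhibitors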). An outline of the steps:
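Dual-reporter HeLa S3 line (lamin A-EGFP minigene, DsRed2) treated with compounds 48 hrs, 0.5% DMSO final. Endpoint: EGFP/DsRed2 total intensity ratio from laser-scanning microplate cytometry.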

The nature of experiment [4]: qHTS Assay for Lipid Storage Modulators (AID 1519; calls by dose curve; on activity change, negative = inhibition: on the % scale 0 is the no-effect control and ±100 the full control effect). Particulars: Drosophila S3 cells, BODIPY lipid droplet/cell ratio, laser cytometry, cells loaded with oleic acid. In a few lines:
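Cells seeded at 5,000 per well were treated with compounds over a concentration series and loaded with oleic acid (400 uM, as added). Lipid droplet fluorescence (488 nm excitation, 500-530 nm channel) was read by laser-scanning cytometry and normalized to 20 uM Triacsin C.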

A short description of experiment [5]: Cell Viability - LYMP2-020 (AID 986).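 Further: plate controls were DMSO only for no effect and tetraoctylammonium bromide at 92 µM for full effect; nearly all actives have a fitted effect of over 55% in size.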 An outline of the steps: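 Human lymphoblastoid LYMP2-020 cells (2500/well) preincubated 5 h at 37 C, then treated 24 h at 37 C. Viability measured as intracellular ATP by CellTiter-Glo luminescence after 30 min at room temperature; AC50 from Hill fits.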
A short description of experiment [6]: Cell Viability - LYMP2-022 (AID 987).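 Further: 0% = DMSO alone and full effect = tetraoctylammonium bromide at 92 µM; nearly all actives have a fitted effect of over 55% in size.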 In a few lines: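 LYMP2-022 lymphoblastoid cells (2500/well, complete medium) were treated with compounds for 24 hours at 37 C; intracellular ATP was then read by CellTiter-Glo luminescence after 30 min at room temperature. AC50 values were derived from Hill-equation fits.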
A short description of experiment [7]: Cell Viability - LYMP2-024 (AID 988).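 Further: plate controls were DMSO only for no effect and 92 µM tetraoctylammonium bromide for full effect; nearly all actives have a fitted effect of over 60% in size.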 In a few lines: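 Human lymphoblastoid LYMP2-024 cells (2500/well) rested 5 hr, then treated with compound for 24 hr at 37 C in complete medium. Viability was measured as intracellular ATP by CellTiter-Glo luminescence. AC50 values came from Hill-equation fits.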
Experiment [8] is described as follows: Cell Viability - LYMP2-026 (AID 989). Further: on the % scale 0 is the no-effect control and ±100 the full control effect; nearly all actives have a fitted effect of over 50% in size. In a few lines: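 Human lymphoblastoid LYMP2-026 cells, 2500/well, exposed to compound 24 h at 37 C in complete medium. Viability as intracellular ATP by CellTiter-Glo luminescence; AC50 from Hill fits of qHTS concentration-response.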
Experiment [9] in a line: Cell Viability - LYMP1-002 - Assay at 24 hr (AID 993). Further: on the % scale 0 is the no-effect control and ±100 the full control effect. An outline of the steps: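 Human lymphoblastoid LYMP1-002 cells (2500/well) treated 24 h at 37 °C; viability as intracellular ATP by CellTiter-Glo luminescence. Tetraoctylammonium bromide as positive control; AC50 from Hill-equation fits of qHTS concentration-response.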
A short description of experiment [10]: Cell Viability - LYMP1-002 - Assay at 40 hr (AID 994).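 Further: 0% = DMSO only and full inhibition = 92 µM tetraoctylammonium bromide; nearly all actives have a fitted effect of over 60% in size.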 In a few lines: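 LYMP1-002 human lymphoblastoid cells (2500/well, complete medium) were treated with compounds for 40 hr at 37 C. Intracellular ATP was measured by CellTiter-Glo luminescence, and AC50 values came from Hill-equation fits of concentration-response data; tetraoctylammonium bromide was the positive control.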

[11] abbreviates: measured here: cell count channel max response.
Setting [12] is: measured here: lipid channel max response.

Several values for one entry are separate records, joined by “and”; a condition that tells them apart may be missing. Equal entries are not always repeated. Records with an inconclusive call do not appear. Activity calls are given as the source filed them. Unless noted, the call rests on the fitted dose curve; in most records, active means well fitted curve in the direction sought with a large enough effect; inconclusive means small, poorly fitted or top-dose-only effect, or another doubt; inactive means no such curve, though single readings can be large; an effect the other way counts as inactive or inconclusive.

Sequence of Alpha-galactosidase A (Homo sapiens) (P06280 whole entry, looked up): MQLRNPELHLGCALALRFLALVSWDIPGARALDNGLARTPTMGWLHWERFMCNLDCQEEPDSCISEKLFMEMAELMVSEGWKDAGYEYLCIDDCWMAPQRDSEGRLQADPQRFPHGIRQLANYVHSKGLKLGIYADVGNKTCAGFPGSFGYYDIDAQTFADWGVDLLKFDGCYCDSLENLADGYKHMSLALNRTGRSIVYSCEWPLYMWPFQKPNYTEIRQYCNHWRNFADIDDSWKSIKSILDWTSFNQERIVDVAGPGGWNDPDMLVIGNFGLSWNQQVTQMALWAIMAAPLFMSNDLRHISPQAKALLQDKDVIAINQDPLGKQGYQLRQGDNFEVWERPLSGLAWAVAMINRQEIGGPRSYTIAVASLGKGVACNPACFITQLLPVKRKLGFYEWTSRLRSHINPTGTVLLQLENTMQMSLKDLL

Turning to `O=C1N(c2ccccc2)c2ccccc2C1(Cc1ccncc1)Cc1ccncc1`, the call in experiment [1], in [2] and in [3] was inactive.

Take `CCC1(C)CC(=O)NC1=O` (configuration not stated): in [4] (at 57.5 µM (top of the series)), the activity change, negative = inhibition was 5.33% (inactive) and 1.46% (inactive). Moreover, the max response was 13.5% and 40.9% in experiment [4] (setting [11]); 22.9% and 41% in experiment [4] (setting [12]).

For `CN1CCN2c3ccccc3Cc3ccccc3C2C1` (configuration not stated), the activity change, negative = inhibition in experiment [4] (at 57.5 µM (top of the series)) was 3.41% (inactive). Besides, the max response was determined as 10.1% in [4] (setting [11]) and 10.4% in experiment [4] (setting [12]).

In the case of `CC(CCc1ccc(O)cc1)NCCc1ccc(O)c(O)c1` (configuration not stated), the molecule was called inactive in experiment [3].

Regarding `CC(C)(Oc1ccc(C2CC2(Cl)Cl)cc1)C(=O)O` (configuration not stated), the activity change, negative = inhibition in [4] (at 57.5 µM (top of the series)) was 1.98% (inactive). In addition, the max response was -18.9% in experiment [4] (setting [11]) and -26.3% in experiment [4] (setting [12]).

As to `Clc1ccc2c(c1)C(N1CCNCC1)=Nc1ccccc1O2`, the call in [1], in [2] and in experiment [3] was inactive. In addition, the activity change, negative = inhibition in [4] (at 25.7 µM (top of the series)) is -5.1% (inactive); in experiment [4] (at 57.5 µM (top of the series)), 3.92% (inactive) and 1.18% (inactive). Besides, the max response is -3.99% and 1.39% and 11.5% in experiment [4] (setting [11]); -7.98% and 5.5% and 12.2% in experiment [4] (setting [12]).

In the case of `O=C(c1ccc(F)cc1)C1CCN(CCn2c(=O)[nH]c3ccccc3c2=O)CC1`, the outcome in experiment [1], in experiment [2] and in experiment [3] was inactive. Besides, the activity change, negative = inhibition in experiment [4] (at 57.5 µM (top of the series)) is 3.6% (inactive) and 3.32% (inactive). The max response in [4] (setting [11]) is 11.4% and 58.6%; in experiment [4] (setting [12]), 27.6% and 62%.

For `COc1ccccc1OCC(O)CN1CCN(CC(=O)Nc2c(C)cccc2C)CC1` (configuration not stated), in experiment [3], the call was inactive. For the same molecule, the activity change, negative = inhibition in experiment [4] (at 57.5 µM (top of the series)) was 13.2% (inactive). Besides, the max response in [4] (setting [11]) is 8.98%; in [4] (setting [12]) it was 24.1%.

As to `CN(C)c1nc(N(C)C)nc(N(C)C)n1`, the molecule was called inactive in experiment [1], in experiment [2] and in experiment [3]. Also, the activity change, negative = inhibition is -1.28% (inactive) in [4] (at 25.7 µM (top of the series)); 7.55% (inactive) and -0.1% (inactive) in [4] (at 57.5 µM (top of the series)). Also, the max response in [4] (setting [11]) is 4.02% and 17.6% and 11.3%; in [4] (setting [12]) it was 2.91% and 27.7% and 12.4%.

On to `CC(=O)OCC(CCn1cnc2cnc(N)nc21)COC(C)=O`, for which the activity change, negative = inhibition in experiment [4] (at 57.5 µM (top of the series)) was 8.16% (inactive). In addition, the max response in experiment [4] (setting [11]) amounted to 10.2%; in experiment [4] (setting [12]), 23.5%.

`N[C@@H](Cc1c[nH]c2ccc(O)cc12)C(=O)O`: the call in [5], in experiment [6], in [7], in experiment [8], in [1] and in experiment [9] was inactive. Also, the result in experiment [2] and in [3] was inactive. In addition, the Potency entry in [10] is “inactive”.

In the case of `CCOC(=O)C(C)(C)Oc1ccc(Cl)cc1`, the molecule was called inactive in experiment [1], in [2] and in experiment [3].

On to `CC1COc2c(N3CCN(C)CC3)c(F)cc3c(=O)c(C(=O)O)cn1c23` (configuration not stated), for which the outcome in experiment [3] was inactive. Moreover, the activity change, negative = inhibition in experiment [4] (at 57.5 µM (top of the series)) is 6.1% (inactive) and 7.75% (inactive). The max response in experiment [4] (setting [11]) is 10.5% and 11.1%; in experiment [4] (setting [12]) it was 20.7% and 20.3%.

As to `CC(C)NCC(O)COc1ccc(CCOCC2CC2)cc1` (configuration not stated), the activity change, negative = inhibition in experiment [4] (at 57.5 µM (top of the series)) is -2.88% (inactive). Moreover, the max response was -16.9% in [4] (setting [11]) and -20.2% in experiment [4] (setting [12]).

Regarding `CCCNCC(O)COc1ccccc1C(=O)CCc1ccccc1` (configuration not stated), the activity change, negative = inhibition in experiment [4] (at 57.5 µM (top of the series)) was 6.61% (inactive) and -1.46% (inactive). Besides, the max response in experiment [4] (setting [11]) is 8.1% and 22.1%; in experiment [4] (setting [12]) it was 14% and 22.1%.

On to `COc1ccc(C2CNC(=O)C2)cc1OC1CCCC1` (configuration not stated), for which the molecule was classed as inactive in experiment [1], in experiment [2] and in experiment [3].

`Cn1cnc2c1c(=O)[nH]c(=O)n2C`: the result in [1], in experiment [2] and in [3] was inactive. Moreover, the activity change, negative = inhibition in [4] (at 25.7 µM (top of the series)) is -1.11% (inactive); in experiment [4] (at 57.5 µM (top of the series)), -1.44% (inactive) and 2.73% (inactive). The max response in experiment [4] (setting [11]) was -1.67% and 17.8% and 14.4%; in experiment [4] (setting [12]) it was -0.915% and 15.2% and 17.5%.

For the origin of these results see PubChem BioAssay (NCATS).
